Rows were chosen to be rich in hits. Some 5.5% of all compounds tested hit in one or more screens of this group.
Gal4-VP16 FLuc – VP16 counterscreen qHTS for inhibitors of ROR gamma transcriptional activity; 310,000 tested, 3.5% active; Drosophila S2 Gal4-VP16 UAS-luciferase, luminescence, 20 h; Potency, µM (series often up to 53.6 µM), inactives show top-dose activity, negative = inhibition, hits mostly inhibitors;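 further: Gal4-VP16 expression switched on by copper sulfate through the metallothionein promoter; on the % scale 0 is the no-effect control and ±100 the full control effect; nearly all actives have a fitted effect of over 50% in size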
Chronic BCR inh – qHTS Assay to Find Inhibitors of Chronic Active B-Cell Receptor Signaling; AID 493014, 2011; 340,000 tested, 0.05% active; ABC-DLBCL IkBa-CBG/CBR reporter, luminescence ratio, 4 h; Potency, µM (series often up to 46.1 µM), for the others: top-dose activity change, negative = inhibition, hits mostly inhibitors; active means well fitted inhibition curve with a large enough effect in the signal ratio, with a control signal flat, not every such curve was filed as active; inconclusive means small, poorly fitted or top-dose-only effect, or effect the other way, or a change in a side signal; the % refers to the signal ratio;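 further: plate controls were basal doxycycline-induced cells for no effect and cells given 10 µM MG132 for full effect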
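Doxycycline induced both beetle luciferases in TMD8 lymphoma cells; IKK-driven degradation limits the IkappaBalpha-fused green signal, while red luminescence normalises for cell number and nonspecific effects. Compounds tested up to 46 uM, 4 hrs.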
uPA surface inh – qHTS for Inhibitors of Cell Surface uPA Generation. cell surface uPA generation assay, qHTS. AID 540303, 2011. 330,000 tested, 0.31% active. Potency, µM (top dose mostly 38.3 µM), inactives show at the highest dose activity change, negative = inhibition, actives largely listed as inhibitors; active means well fitted inhibition curve with a large enough effect; inconclusive means small, poorly fitted or top-dose-only effect; inactive means no such curve, though single readings can be large or run the other way; tested in mouse RAW 264.7 cells; further: on the % scale 0 is the no-effect control and ±100 the full control effect; nearly all actives have a fitted effect of over 55% in size
Mito fusion act – qHTS Assay for Small Molecule Inhibitors of Mitochondrial Division or Activators of Mitochondrial Fusion | S. cerevisiae fusion-defective mutant growth rescue, CellTiterGlo 48 h | Potency, µM (top dose mostly 46.1 µM), for the others: at the top dose growth rescue (activation), usual class: activators | 320,000 tested, 0.23% active | AID 485298, 2010; further: % of control where 0% means no effect; nearly all actives have a fitted effect of over 45% in size
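Luminescent cell viability in 1536-well qHTS format served as the measure of rescued growth in ts fusion-mutant S. cerevisiae cultured on non-fermentable YPEG for 48 hours at 37C.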
RORg inh – qHTS for inhibitors of ROR gamma transcriptional activity; Potency, µM (top dose mostly 53.6 µM), for the others: at the highest dose activity change, negative = inhibition, hits mostly inhibitors; 310,000 tested, 5.4% active; Drosophila S2 Gal4-RORgamma UAS-luciferase reporter, 20 h; further: on the % scale 0 is the no-effect control and ±100 the full control effect; nearly all actives have a fitted effect of over 60% in size
Target sequence (P51450 whole entry, looked up, the tested form may be a part): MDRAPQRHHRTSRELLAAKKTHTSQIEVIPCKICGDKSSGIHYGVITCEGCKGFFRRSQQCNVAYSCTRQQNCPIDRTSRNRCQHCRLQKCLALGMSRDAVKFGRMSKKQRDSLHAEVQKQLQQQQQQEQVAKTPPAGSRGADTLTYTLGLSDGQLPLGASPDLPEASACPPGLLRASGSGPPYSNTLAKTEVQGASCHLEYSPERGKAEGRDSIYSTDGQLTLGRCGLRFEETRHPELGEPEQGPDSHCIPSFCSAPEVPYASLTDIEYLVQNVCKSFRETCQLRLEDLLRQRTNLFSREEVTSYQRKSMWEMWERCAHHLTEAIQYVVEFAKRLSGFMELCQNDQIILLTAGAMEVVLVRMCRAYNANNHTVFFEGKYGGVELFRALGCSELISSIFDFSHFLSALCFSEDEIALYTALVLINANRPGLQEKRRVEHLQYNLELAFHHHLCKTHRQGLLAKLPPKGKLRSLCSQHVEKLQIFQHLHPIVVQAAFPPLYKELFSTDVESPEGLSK
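Stable Schneider cell line, Gal4 DNA-binding domain fused to ROR gamma, UAS-luciferase. Cmpd 1 hr RT → CuSO4 700 uM final → 20 hr RT → luciferase reagent 10 min → luminescence.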
a7 integrin act – qHTS for Activators of Integrin-Mediated Alleviation for Muscular Dystrophy | alpha7betagal myoblasts, beta-gal FDG fluorescence, 48 h | Potency, µM (highest dose often 38.3 µM), without a hit: top-dose activation, usual class: activators | 350,000 tested, 0.064% active;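 further: 100% = response of the positive control SU9516; nearly all actives have a fitted effect of over 60% in size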
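alpha7betagal+/- myoblasts (passage 13, 250/well) treated 48 h at 37C with compounds at 1:260 dilution of DMSO stock. Lysed, then beta-galactosidase activity read as FDG fluorescence (ex 480/em 540) after 30 min, with pre-read for autofluorescence.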
Numbers without * were called inactive; [ ] = another dose, or the depositor's remark. Unless noted, the call rests on the fitted dose curve; in most records, active means well fitted curve in the direction sought with a large enough effect; inconclusive means small, poorly fitted or top-dose-only effect, or another doubt; inactive means no such curve, though single readings can be large; an effect the other way counts as inactive or inconclusive. Potency means the concentration at half of the fitted maximal effect.

Screening O=S(=O)(c1ccc(Cl)c(NC(=S)Nc2cccc(O)c2)c1)N1CCOCC1 returned Gal4-VP16 FLuc -2%, Chronic BCR inh -1%, uPA surface inh 0%, Mito fusion act 2%, RORg inh -1% and a7 integrin act 7%.
Screening O=C(O)c1ccc2c3n(nc2c1)-c1ccc(Cl)cc1CO3 returned Gal4-VP16 FLuc 3.2µM*, Chronic BCR inh inconclusive, uPA surface inh -10%, Mito fusion act 1%, RORg inh 7.1µM* and a7 integrin act 20%.
Cc1cc(Cl)ccc1NC(=S)NC(C)(C)C was read as Gal4-VP16 FLuc 16µM*, Chronic BCR inh inconclusive, uPA surface inh 6%, Mito fusion act 2%, RORg inh 2µM* and a7 integrin act 3%.
Screening Cc1ccc(-c2nnc(N3CCC(C)CC3)c3ccccc23)cc1C returned Gal4-VP16 FLuc 18µM*, Chronic BCR inh 1%, uPA surface inh -7%, Mito fusion act 2%, RORg inh 20µM* and a7 integrin act -67%.
Cc1cc(C)c2nc(NC(=O)C3CSC4(C)CCC(=O)N34)sc2c1 (centres undefined) was read as Chronic BCR inh 7%, uPA surface inh -12%, Mito fusion act -8% and a7 integrin act -31%.
`Cc1ccc(-c2nn(CCC(=O)O)cc2/C=C\C(=O)c2ccc(Br)cc2)cc1` gave Gal4-VP16 FLuc 19%[10 µM], Chronic BCR inh inconclusive, uPA surface inh 6.3µM*, Mito fusion act -6%, RORg inh inconclusive and a7 integrin act -57%.
For C/C1=C2N=C(/C=C3N=C(/C(C)=C4\[N-]C(C)(C5N=C1C(C)(CCC(=O)NCC(C)OP(=O)([O-])O[C@H]1C(O)C(n6cnc7cc(C)c(C)cc76)O[C@@H]1CO)C5CC(N)=O)C(C)(CC(N)=O)C4CCC(N)=O)C(C)(CC(N)=O)C\3CCC(N)=O)C(C)(C)C/2CCC(N)=O.[CH2-]C1OC(n2cnc3c(N)ncnc32)C(O)C1O.[Co] (some centres undefined) the results were Gal4-VP16 FLuc -18% and RORg inh -12%.
`Clc1ccc(-c2cn3ccccc3n2)cc1` gave Gal4-VP16 FLuc -29%, Chronic BCR inh inconclusive, uPA surface inh 8.9µM*, Mito fusion act -3%, RORg inh inconclusive and a7 integrin act -12%.
For Cc1ccccc1N1CN(Cc2ccco2)CNC1=S the results were Gal4-VP16 FLuc inconclusive, Chronic BCR inh -1%, uPA surface inh 0%, Mito fusion act -5%, RORg inh 10µM* and a7 integrin act 7%.
COCCNC(=S)N/N=C(\C)c1ccc(-n2ccnc2)cc1 was read as Gal4-VP16 FLuc 7.1µM*, Chronic BCR inh -2%, Mito fusion act -6%, RORg inh 6.3µM* and a7 integrin act 15%.
CCCCC[C@]12Cc3cc(OC)c(OC)cc3[C@H](O1)c1c(cc(C)oc1=O)O2 was read as Gal4-VP16 FLuc 1%[10 µM], Chronic BCR inh -1%[9.22 µM], Mito fusion act 0%[9.22 µM] and RORg inh 1%[10 µM].
Screening CC(C)=CCC/C(C)=C/CC/C(C)=C/CC/C=C(\C)CC/C=C(\C)CCC=C(C)C returned Gal4-VP16 FLuc -4% and RORg inh 9%.
For COc1cccc(CN(Cc2ccco2)C(c2ccc(F)cc2)c2nnnn2C(C)(C)C)c1 (centres undefined) the results were Gal4-VP16 FLuc 2.8µM*, Chronic BCR inh 6%, uPA surface inh 0%, Mito fusion act 10%, RORg inh -3% and a7 integrin act -11%.
Screening O=C(O)c1cccc(NC(=O)c2ccccc2)c1 returned uPA surface inh -2% and a7 integrin act 25%.

Screens: PubChem BioAssay, National Center for Advancing Translational Sciences (NCATS)
